Results taken from PubChem BioAssay.
Calls of active or inactive are those of the source.

Experiments:
[1] = system: Human papillomavirus type 1a protein E7 (residues 44-93); experiment: small molecules binding HPV E7 44-93 – biochemical, small-molecule microarray, residues 44-93, 635 nm fluorescence, primary screen (AID 1108); conditions: fluorescence 635 nm, higher = more signal;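 further: E7 fragment applied at 1 µg/mL in TBST for 1 h at 4 C; score combines spot fluorescence with its signal to noise ratio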
[2] = hepatitis C replication reporter changes, two-sided – Huh7 cells, luciferase reporter, HCV replication inhibitor project, primary screen (AID 1109); conditions: Huh7 HCV replicon luciferase reporter, 48 h; higher = more signal;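 further: huh7 hepatoma cells harbouring a luciferase neomycin HCV replicon reporter; luciferase luminescence as measure of HCV replicon replication; test concentration not given here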
[3] = molecular target: Left-right determination factor 2 (Homo sapiens) (UniProt O00292); experiment: small molecules binding LEFTY2 protein – biochemical, small-molecule microarray, 635 nm fluorescence scan, primary screen (AID 1110); conditions: higher = more signal
Left-right determination factor 2 (Homo sapiens), sequence (O00292 whole entry, looked up): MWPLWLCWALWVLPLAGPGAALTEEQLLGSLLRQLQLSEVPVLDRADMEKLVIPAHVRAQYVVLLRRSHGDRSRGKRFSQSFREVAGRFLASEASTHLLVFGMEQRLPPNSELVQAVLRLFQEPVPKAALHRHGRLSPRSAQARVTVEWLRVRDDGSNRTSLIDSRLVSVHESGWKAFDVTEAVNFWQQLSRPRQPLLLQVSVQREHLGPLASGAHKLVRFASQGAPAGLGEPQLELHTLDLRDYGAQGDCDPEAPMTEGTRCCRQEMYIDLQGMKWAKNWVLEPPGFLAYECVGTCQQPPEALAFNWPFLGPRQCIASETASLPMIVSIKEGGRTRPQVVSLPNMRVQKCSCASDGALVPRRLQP

[4] = molecular target: Calmodulin-1 (Homo sapiens) (UniProt P0DP23); experiment: small molecules binding calmodulin-1 with EGTA – biochemical, small-molecule microarray, Cy5-labelled CALM1, profiling panel (AID 1111); conditions: Cy5-CALM1 binding fluorescence, higher = more signal;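 further: labelled calmodulin applied in Tris saline Tween buffer holding calcium plus EGTA and DTT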
[5] = molecular target: Calmodulin-1 (Homo sapiens) (UniProt P0DP23); experiment: small molecules binding Ca-loaded calmodulin-1 – biochemical, small-molecule microarray, Cy5-labelled CALM1, plus calcium, artefact control for SMM control-protein annotation, profiling panel (AID 1112); conditions: Cy5-CALM1 binding fluorescence, higher = more signal;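 further: score merges spot fluorescence with signal to noise from triplicate slides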
[6] = probe aWnt5a binding to arrayed compounds – biochemical, biotinylated probe, 635/667 nm fluorescence, primary screen (AID 1113); conditions: small-molecule microarray, higher = more signal;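 further: score merges 667 nm fluorescence intensity with signal-to-noise per printed feature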
[7] = probe aShh binding to arrayed compounds – biochemical, biotinylated probe, 635/667 nm fluorescence, primary screen (AID 1114); conditions: small-molecule microarray, higher = more signal;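 further: probe is biotin-labelled aShh protein from a stem cell growth factor screen; measures binding of labelled protein to compounds printed on the slide; score merges feature fluorescence at 667 nm with signal-to-noise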
[8] = probe aNog binding to arrayed compounds – biochemical, biotinylated probe, 635/667 nm fluorescence, primary screen (AID 1115); conditions: small-molecule microarray, higher = more signal;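 further: probe is biotinylated aNog protein used at 0.15 µg/mL for 1 h at 4 C; z-score combines 667 nm fluorescence of each spot with its signal to noise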
[9] = molecular target: Torsin-1A-interacting protein 1 (Homo sapiens) (UniProt Q5JTV8); experiment: compound microarray binding of lysate hLAP1 – cell lysate, small-molecule microarray, COS7 lysate, 635/667 nm fluorescence, primary screen (AID 1116); conditions: 635 nm fluorescence, higher = more signal
Torsin-1A-interacting protein 1 (Homo sapiens), sequence (Q5JTV8 whole entry, looked up): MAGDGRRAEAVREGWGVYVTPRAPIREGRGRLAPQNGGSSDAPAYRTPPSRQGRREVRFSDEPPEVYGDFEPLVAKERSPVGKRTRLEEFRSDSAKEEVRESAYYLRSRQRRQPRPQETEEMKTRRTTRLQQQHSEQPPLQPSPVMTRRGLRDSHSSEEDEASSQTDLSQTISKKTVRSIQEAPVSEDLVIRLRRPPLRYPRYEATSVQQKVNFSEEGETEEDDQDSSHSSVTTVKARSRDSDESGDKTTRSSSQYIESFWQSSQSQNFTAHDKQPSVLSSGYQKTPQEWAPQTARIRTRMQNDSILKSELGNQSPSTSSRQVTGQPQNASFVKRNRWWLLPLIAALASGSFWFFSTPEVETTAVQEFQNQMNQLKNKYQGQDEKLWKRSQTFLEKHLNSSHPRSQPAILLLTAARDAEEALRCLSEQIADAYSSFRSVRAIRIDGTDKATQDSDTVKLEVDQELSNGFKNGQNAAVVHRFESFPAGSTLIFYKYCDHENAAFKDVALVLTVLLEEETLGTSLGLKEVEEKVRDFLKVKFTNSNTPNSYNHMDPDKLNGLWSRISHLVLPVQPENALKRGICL

[10] = molecular target: Alpha-bungarotoxin (Bungarus multicinctus) (UniProt P60615); experiment: compounds binding labelled alpha-BTX control protein – biochemical, small-molecule microarray, Alexa647 label, 635/667 nm fluorescence, artefact control for SMM control protein annotation, profiling panel (AID 1117); conditions: alpha-BTX-A647 binding fluorescence, higher = more signal
Alpha-bungarotoxin (Bungarus multicinctus), sequence (P60615 whole entry, looked up): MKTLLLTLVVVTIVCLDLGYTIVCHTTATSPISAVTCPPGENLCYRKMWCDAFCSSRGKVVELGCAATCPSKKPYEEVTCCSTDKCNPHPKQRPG

[11] = molecular target: Albumin (Bos taurus) (UniProt P02769); experiment: compounds binding labelled BSA control protein – biochemical, small-molecule microarray, Alexa647 label, 635/667 nm fluorescence, artefact control for SMM control protein annotation, profiling panel (AID 1118); conditions: BSA-A647 binding, fluorescence 635 nm, higher = more signal;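 further: score merges 667 nm emission intensity and signal-to-noise per printed compound spot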
Albumin (Bos taurus), sequence (P02769 whole entry, looked up): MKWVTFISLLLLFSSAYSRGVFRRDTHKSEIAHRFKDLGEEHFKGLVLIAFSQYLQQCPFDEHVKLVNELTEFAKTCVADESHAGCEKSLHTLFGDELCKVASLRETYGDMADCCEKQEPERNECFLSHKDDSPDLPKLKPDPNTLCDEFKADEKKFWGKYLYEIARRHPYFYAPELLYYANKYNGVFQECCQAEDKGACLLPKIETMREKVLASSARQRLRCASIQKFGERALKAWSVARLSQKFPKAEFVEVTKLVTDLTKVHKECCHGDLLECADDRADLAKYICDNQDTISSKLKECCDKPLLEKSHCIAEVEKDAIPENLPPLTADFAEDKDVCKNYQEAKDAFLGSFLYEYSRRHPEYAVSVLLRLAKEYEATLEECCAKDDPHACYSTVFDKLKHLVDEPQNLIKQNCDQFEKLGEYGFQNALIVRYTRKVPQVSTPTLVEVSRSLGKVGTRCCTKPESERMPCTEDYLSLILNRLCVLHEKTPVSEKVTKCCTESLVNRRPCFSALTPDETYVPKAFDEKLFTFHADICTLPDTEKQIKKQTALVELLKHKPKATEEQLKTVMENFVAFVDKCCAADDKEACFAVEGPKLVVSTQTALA

[12] = probe aXIP binding to arrayed compounds – biochemical, NeuroSMM set, 635/667 nm fluorescence, primary screen (AID 1119); conditions: small-molecule microarray, higher = more signal, called active from +8 up or from −8 down;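 further: probe is the protein aXip251-270 applied at 1 µg/mL to compound-printed slides; binding of probe to printed compounds measured as 667 nm fluorescence plus signal to noise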
[13] = probe aNOTCH3 binding on compound microarray – biochemical, small-molecule microarray, 635/667 nm fluorescence, primary screen (AID 1120); conditions: higher = more signal;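 further: probe is a biotin-tagged antibody raised against NOTCH3 rather than NOTCH3 protein; score merges spot fluorescence near 667 nm with spot signal to noise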
[14] = probe aNOTCH2 binding on compound microarray – biochemical, small-molecule microarray, 635/667 nm fluorescence, primary screen (AID 1121); conditions: higher = more signal;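 further: score merges feature fluorescence read at 667 nm with its signal to noise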
[15] = molecular target: Carbonic anhydrase 2 (Homo sapiens) (UniProt P00918); experiment: compounds binding carbonic anhydrase 2 – biochemical, small-molecule microarray, Alexa647-labelled CAII, profiling panel (AID 1122); conditions: CAII-A647 binding fluorescence, higher = more signal
[16] = COS7 lysate on small-molecule microarray, probe aHis, 635 nm (AID 1123); conditions: COS7 cell lysate, fluorescence, higher = more signal;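 further: z-score combines 667nm fluorescence intensity with signal-to-noise per printed compound spot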
[17] = probe aLAP1 signal on lysate-treated microarray – cell lysate, small-molecule microarray, COS7 lysate, primary screen (AID 1124); conditions: probe aLAP1, fluorescence, higher = more signal;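 further: lysate comes from COS7 cells expressing LAP1 and is applied at 0.3 µg/mL; score merges spot fluorescence near 667 nm with signal-to-noise over triplicate slides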
[18] = system: Sam68 (KHDRBS1); experiment: compounds binding KHDRBS1 protein – biochemical, small-molecule microarray, 635 nm fluorescence, primary screen (AID 1125); conditions: higher = more signal;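 further: score merges 667 nm channel intensity with signal to noise over triplicate slides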
[19] = system: Chordin-like protein 2 (CHRDL2); experiment: compounds binding chordin-like 2 – biochemical, small-molecule microarray, 635 nm fluorescence, primary screen (AID 1126); conditions: fluorescence 635 nm, higher = more signal;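 further: printed compound slides probed with Chrdl2 protein at 4 µg/mL for 1 h at 4 C; score merges 667 nm emission intensity with signal to noise over three replicate slides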
[20] = molecular target: Concanavalin-A (Canavalia ensiformis) (UniProt P02866); experiment: compounds binding concanavalin A lectin – biochemical, small-molecule microarray, Alexa647 label, 635 nm, artefact control for SMM control protein annotation, primary screen (AID 1127); conditions: ConA-A647 binding fluorescence, higher = more signal;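 further: z combines 667 nm emission intensity with signal-to-noise across three replicate slides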
Concanavalin-A (Canavalia ensiformis), sequence (P02866 whole entry, looked up): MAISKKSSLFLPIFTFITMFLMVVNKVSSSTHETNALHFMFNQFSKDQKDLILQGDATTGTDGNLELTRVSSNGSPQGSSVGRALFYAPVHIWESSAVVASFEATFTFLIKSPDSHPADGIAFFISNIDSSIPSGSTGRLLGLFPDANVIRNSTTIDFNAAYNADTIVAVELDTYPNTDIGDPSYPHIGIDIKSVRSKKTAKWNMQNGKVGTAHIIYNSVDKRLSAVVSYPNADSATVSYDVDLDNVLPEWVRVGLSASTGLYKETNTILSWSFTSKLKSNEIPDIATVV

Structure (SMILES)	composite z-score [1]	z-score [2]	composite z-score [3]	composite z-score [4]	composite z-score [5]	composite z-score [6]	composite z-score [7]	composite z-score [8]	composite z-score [9]	composite z-score [10]	composite z-score [11]	composite Z-score [12]	composite z-score [13]	composite z-score [14]	composite z-score [15]	composite z-score [16]	composite z-score [17]	composite z-score [18]	composite z-score [19]	composite z-score [20]
COC(=O)[C@@]1(Cc2ccc(OC)cc2)[C@H]2c3cc(C(=O)N4CCCC4)n(Cc4cc(F)cc5c4OCOC5)c3C[C@H]2CN1C(=O)c1ccccc1	0.756	-3.58	-0.474	1.37	0.365	0.223	0.108	0.0549	0.831	0.408	0.161	-0.0345 (inactive)	0.58	0.38	0.916	2.39	-0.429	-0.0061	-0.974	0.693
O=C1O[C@H](c2ccccc2)[C@H](c2ccccc2)N2[C@H]1[C@@H](C(=O)NC[C@H](O)c1ccccc1)[C@]1(C(=O)Nc3ccc(C#CCCO)cc31)[C@H]2c1ccc(O)cc1	-0.453	-1.07	-0.47	-0.6	-0.158	-0.202	0.0469	-0.0725	0.0234	-1.61	-0.746	1.33 (inactive)	-0.0259	-0.14	-0.702	0.155	1.11	-0.317	-0.316	-0.743
CC(C)(C)OC(=O)CC[C@@]1(C(=O)O)N=C(c2ccc(OCCCO)cc2)O[C@@H]1c1ccccc1N=[N+]=[N-]	0.884	2.94	-0.486	1.64	1.07	0.0711	0.309	0.58	1.06	1.15	0.933	0.0589 (inactive)	0.39	0.0309	0.72	1.27	0.298	1.12	-0.734	0.648
CCOC(=O)C1=C[C@@H](C(C)C)N(S(=O)(=O)c2ccc(C)cc2)[C@H]1c1ccc(C(C)C)cc1	1.35	-2.16	0.524	1.33	-0.144	-0.0735	-0.138	-0.58	0.324	1.1	0.822	0.376 (inactive)	0.0538	-0.0148	0.39	1.81	0.586	1.31	0.241	1.07
COCCCNC(=O)[C@@]1(CCC(=O)OC(C)(C)C)N=C(c2ccc(OCCCO)cc2)O[C@H]1c1ccccc1CN=[N+]=[N-]	1.49	0.43	-0.139	1.39	0.854	0.112	0.0898	1.36	2.28	2.19	0.642	-0.371 (inactive)	0.433	0.0716	0.577	3.34	1.53	1.26	-0.105	0.8
C=CCOC(=O)[C@@H]1[C@H]2C(=O)O[C@H](c3ccccc3)[C@H](c3ccccc3)N2[C@H](c2ccc(OCCOC(=O)[C@@H]3C[C@@H]4C(=O)NCC(=O)N4[C@@H]3c3cccc(OCCO)c3)cc2)[C@@]12C(=O)Nc1ccc(I)cc12	1.43	-1.54	0.949	0.689	-0.0508	-0.0735	-0.043	1.07	-1.86	1.75	-0.991	-0.0135 (inactive)	-0.0835	-0.0242	0.501	1.59	0.875	1.3	0.926	0.964
C=CCC(OC(C)=O)[C@@H]1[C@@H](N(Cc2cccc3ccccc23)C(=O)c2ccc(C)cc2)c2cc(OCCCO)ccc2N1C(=O)Cc1ccc(OC)cc1 (stereo not given in full)	0.332	-0.22	-0.248	0.327	-0.0943	-0.124	0.0278	-0.198	0.0873	0.215	0.15	-0.858 (inactive)	0.114	-0.127	0.112	0.223	-0.0098	0.175	0.352	0.0517
C=C(COC)C(=O)CC[C@H](OC(C)=O)c1cccc(OCCO)c1	-0.76	-0.574	-0.729	-0.779	-0.773	-0.124	0.111	-0.0428	0.8	1.24	-0.768	0.157 (inactive)	-0.165	-0.154	0.358	0.451	0.775	0.151	-0.298	-0.935
COC(=O)[C@@]1(Cc2ccccc2)[C@H]2c3cc(C(=O)N(C)C)n(Cc4c(-c5ccccc5)noc4C)c3C[C@H]2CN1C(=O)c1ccccc1	1.15	-0.535	-0.51	1.16	0.954	0.204	0.545	1.85	1.68	1.56	1.01	-0.899 (inactive)	0.187	0.379	0.437	2.63	-0.157	0.486	0.28	0.564
Cc1cc(C)c(C(O)C2C=CC3C(=O)N(c4ccccc4)C(=O)C3N2Nc2ccc(C#N)cc2)c(C)c1 (stereo not given)	0.486	-0.111	0.219	2.56	1.17	0.0894	-0.0793	1.97	0.922	1.79	1.07	0.902 (inactive)	0.0649	0.115	0.743	3.02	0.629	1.35	-0.183	1.19
O=C1C=CC(=O)[C@@H]2CC(COc3ccccc3)=C3[C@@H](CCc4ccccc4)OB(O)C[C@@H]3[C@H]12	0.23	-1.64	0.41	-0.413	-1.09	-0.0819	0.0121	-0.175	0.0342	0.361	-0.182	0.155 (inactive)	-0.0647	-0.219	-0.0292	0.113	-0.17	0.359	0.299	0.238
